{"source": "the supplement of paper PMC6992640", "assay_in_all_cases": "cell viability (% of vehicle); higher = less cytotoxic", "conditions_in_all_cases": "10 µM; 72 h", "key": {"HCI01": {"system": "HCI01 (cells of a triple-negative basal-like breast cancer xenograft)"}, "HCI03": {"system": "HCI03 (cells of an ER-positive luminal breast cancer xenograft)"}, "HCI09": {"system": "HCI09 (cells of a triple-negative luminal androgen receptor type breast cancer xenograft)"}, "HCI11": {"system": "HCI11 (cells of an ER-positive luminal breast cancer xenograft)"}, "HCI13": {"system": "HCI13 (cells of an ER-positive luminal breast cancer xenograft)"}, "HCI16": {"system": "HCI16 (cells of a triple-negative basal-like breast cancer xenograft)"}, "UCD52": {"system": "UCD52 (cells of a triple-negative basal-like breast cancer xenograft)"}, "WHIM2": {"system": "WHIM2 (cells of a triple-negative basal-like breast cancer xenograft)"}, "WHIM30": {"system": "WHIM30 (cells of a triple-negative basal-like breast cancer xenograft)"}}, "note": "± gives the standard deviation of the averaged measurements.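 Further: PDX cells carrying CMV promoter-driven luciferase, viability read as total photon flux per second by IVIS imaging following D-luciferin, vehicle control 0.1% DMSO.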", "data": [{"smiles": "CN1C2CCC1CC(OC(c1ccccc1)c1ccccc1)C2.CS(=O)(=O)O", "note": "(stereo not given) [Benztropine mesylate]", "values": [{"measurement": "cell viability", "setting": "HCI01", "value": "189 ± 60"}, {"measurement": "cell viability", "setting": "HCI03", "value": 108}, {"measurement": "cell viability", "setting": "HCI09", "value": "110 ± 13"}, {"measurement": "cell viability", "setting": "HCI11", "value": 94}, {"measurement": "cell viability", "setting": "HCI13", "value": "120 ± 14"}, {"measurement": "cell viability", "setting": "HCI16", "value": 125}, {"measurement": "cell viability", "setting": "UCD52", "value": "80.4 ± 7.7"}, {"measurement": "cell viability", "setting": "WHIM2", "value": "83.4 ± 12"}, {"measurement": "cell viability", "setting": "WHIM30", "value": "141 ± 1.6"}]}, {"smiles": "CC12CCC3c4ccc(O)cc4CCC3C1CCC2OC(=O)CCC1CCCC1", "note": "(stereo not given) [Estradiol Cypionate]", "values": [{"measurement": "cell viability", "setting": "HCI01", "value": "168 ± 2.2"}, {"measurement": "cell viability", "setting": "HCI03", "value": 101}, {"measurement": "cell viability", "setting": "HCI09", "value": "96.6 ± 4.5"}, {"measurement": "cell viability", "setting": "HCI11", "value": 93.1}, {"measurement": "cell viability", "setting": "HCI13", "value": "180 ± 16"}, {"measurement": "cell viability", "setting": "HCI16", "value": 147}, {"measurement": "cell viability", "setting": "UCD52", "value": "92 ± 6.5"}, {"measurement": "cell viability", "setting": "WHIM2", "value": "110 ± 10"}, {"measurement": "cell viability", "setting": "WHIM30", "value": "130 ± 12"}]}, {"smiles": "Nc1ccc(S(=O)(=O)Nc2nccs2)cc1", "note": "[Sulfathiazole]", "values": [{"measurement": "cell viability", "setting": "HCI01", "value": "102 ± 30"}, {"measurement": "cell viability", "setting": "HCI03", "value": 140}, {"measurement": "cell viability", "setting": "HCI09", "value": "93.4 ± 7.8"}, {"measurement": "cell viability", "setting": "HCI11", "value": 84.5}, {"measurement": "cell viability", "setting": "HCI13", "value": "197 ± 28"}, {"measurement": "cell viability", "setting": "HCI16", "value": 116}, {"measurement": "cell viability", "setting": "UCD52", "value": "96.5 ± 11"}, {"measurement": "cell viability", "setting": "WHIM2", "value": "98.2 ± 6.3"}, {"measurement": "cell viability", "setting": "WHIM30", "value": "110 ± 8.6"}]}, {"smiles": "COc1ccc(O)cc1", "note": "[Mequinol]", "values": [{"measurement": "cell viability", "setting": "HCI01", "value": "91 ± 10"}, {"measurement": "cell viability", "setting": "HCI03", "value": 108}, {"measurement": "cell viability", "setting": "HCI09", "value": "101 ± 13"}, {"measurement": "cell viability", "setting": "HCI11", "value": 70.4}, {"measurement": "cell viability", "setting": "HCI13", "value": "124 ± 32"}, {"measurement": "cell viability", "setting": "HCI16", "value": 118}, {"measurement": "cell viability", "setting": "UCD52", "value": "71 ± 7.1"}, {"measurement": "cell viability", "setting": "WHIM2", "value": "96.5 ± 20"}, {"measurement": "cell viability", "setting": "WHIM30", "value": "100 ± 2.8"}]}, {"smiles": "Nc1ccc(S(=O)(=O)Nc2ccccn2)cc1", "note": "[Sulfapyridine]", "values": [{"measurement": "cell viability", "setting": "HCI01", "value": "111.2 ± 0.17"}, {"measurement": "cell viability", "setting": "HCI03", "value": 131}, {"measurement": "cell viability", "setting": "HCI09", "value": "101 ± 2.1"}, {"measurement": "cell viability", "setting": "HCI11", "value": 92.6}, {"measurement": "cell viability", "setting": "HCI13", "value": "138 ± 15"}, {"measurement": "cell viability", "setting": "HCI16", "value": 147}, {"measurement": "cell viability", "setting": "UCD52", "value": "113 ± 19"}, {"measurement": "cell viability", "setting": "WHIM2", "value": "100 ± 0.64"}, {"measurement": "cell viability", "setting": "WHIM30", "value": "120 ± 12"}]}, {"smiles": "Cc1ccc(C2OC(CO)C(O)C(O)C2O)cc1Cc1ccc(-c2ccc(F)cc2)s1", "note": "(stereo not given) [Canagliflozin]", "values": [{"measurement": "cell viability", "setting": "HCI01", "value": "114 ± 6.5"}, {"measurement": "cell viability", "setting": "HCI03", "value": 150}, {"measurement": "cell viability", "setting": "HCI09", "value": "55.8 ± 27"}, {"measurement": "cell viability", "setting": "HCI11", "value": 108}, {"measurement": "cell viability", "setting": "HCI13", "value": "77.3 ± 21"}, {"measurement": "cell viability", "setting": "HCI16", "value": 124}, {"measurement": "cell viability", "setting": "UCD52", "value": "76 ± 9.2"}, {"measurement": "cell viability", "setting": "WHIM2", "value": "65.5 ± 51"}, {"measurement": "cell viability", "setting": "WHIM30", "value": "110 ± 5.9"}]}, {"smiles": "CC(C)CC(N)=O", "note": "[Isovaleramide]", "values": [{"measurement": "cell viability", "setting": "HCI01", "value": "103 ± 22"}, {"measurement": "cell viability", "setting": "HCI03", "value": 132}, {"measurement": "cell viability", "setting": "HCI09", "value": "97.6 ± 3.4"}, {"measurement": "cell viability", "setting": "HCI11", "value": 98.5}, {"measurement": "cell viability", "setting": "HCI13", "value": "104 ± 13"}, {"measurement": "cell viability", "setting": "HCI16", "value": 94.6}, {"measurement": "cell viability", "setting": "UCD52", "value": "99.9 ± 2"}, {"measurement": "cell viability", "setting": "WHIM2", "value": "98.5 ± 13"}, {"measurement": "cell viability", "setting": "WHIM30", "value": "96.1 ± 7.9"}]}, {"smiles": "Nc1ccn(C2OC(CO)C(O)C2(F)F)c(=O)n1", "note": "(stereo not given) [Gemcitabine]", "values": [{"measurement": "cell viability", "setting": "HCI01", "value": "70.3 ± 11"}, {"measurement": "cell viability", "setting": "HCI03", "value": 95.9}, {"measurement": "cell viability", "setting": "HCI09", "value": "75.1 ± 9.5"}, {"measurement": "cell viability", "setting": "HCI11", "value": 112}, {"measurement": "cell viability", "setting": "HCI13", "value": "118 ± 5.3"}, {"measurement": "cell viability", "setting": "HCI16", "value": 64.7}, {"measurement": "cell viability", "setting": "UCD52", "value": "100.6 ± 0.62"}, {"measurement": "cell viability", "setting": "WHIM2", "value": "78.9 ± 22"}, {"measurement": "cell viability", "setting": "WHIM30", "value": "119 ± 12"}]}, {"smiles": "CCC(Nc1ncnc2nc[nH]c12)c1nc2cccc(F)c2c(=O)n1-c1ccccc1", "note": "(stereo not given) [CAL-101 (Idelalisib, GS-1101)]", "values": [{"measurement": "cell viability", "setting": "HCI01", "value": "91.6 ± 8.4"}, {"measurement": "cell viability", "setting": "HCI03", "value": 80.7}, {"measurement": "cell viability", "setting": "HCI09", "value": "88.2 ± 19"}, {"measurement": "cell viability", "setting": "HCI11", "value": 76.8}, {"measurement": "cell viability", "setting": "HCI13", "value": "51.9 ± 3.4"}, {"measurement": "cell viability", "setting": "HCI16", "value": 68.1}, {"measurement": "cell viability", "setting": "UCD52", "value": "68.3 ± 3"}, {"measurement": "cell viability", "setting": "WHIM2", "value": "62.8 ± 2.9"}, {"measurement": "cell viability", "setting": "WHIM30", "value": "121.9 ± 0.48"}]}, {"smiles": "CS(=O)(=O)c1ccc(C(=O)Nc2ccc(Cl)c(-c3ccccn3)c2)c(Cl)c1", "note": "[GDC-0449 (Vismodegib)]", "values": [{"measurement": "cell viability", "setting": "HCI01", "value": "109 ± 40"}, {"measurement": "cell viability", "setting": "HCI03", "value": 94.4}, {"measurement": "cell viability", "setting": "HCI09", "value": "69.5 ± 20"}, {"measurement": "cell viability", "setting": "HCI11", "value": 104}, {"measurement": "cell viability", "setting": "HCI13", "value": "105 ± 7.7"}, {"measurement": "cell viability", "setting": "HCI16", "value": 83.4}, {"measurement": "cell viability", "setting": "UCD52", "value": "67.1 ± 1.8"}, {"measurement": "cell viability", "setting": "WHIM2", "value": "111 ± 5.5"}, {"measurement": "cell viability", "setting": "WHIM30", "value": "133 ± 2.4"}]}]}
